# Source: PubChem
# Ba/F3 V617F tox = reduced viability of JAK2V617F-dependent Ba/F3 cells, primary screen, JAK2V617F inhibitor project, cell-based, Ba/F3 EpoR-JAK2V617F, luminescence; ATP luminescence; inhibition, % at 5.6 µM; 220,000 compounds, 1.1% hits; AID 1446, 2008;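 active = inhibition above the campaign mean plus 3 SD over all tested compounds, cut at about 24% in these data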;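 note: cytokine-independent growth of Ba/F3 cells driven by EpoR plus mutant JAK2; 0% = DMSO-treated cells and 100% = JAK inhibitor I control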
# aSyn UTR inh = MLPCN primary screen, SNCA 5' untranslated region | 300,000 compounds, 0.82% hits | alpha-synuclein 5'UTR reporter, inhibitor activity | inhibition, % (tested at 7.5 µM); in the data active = inhibition above about 60%;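 note: H4 neuroglioblastoma cells stably carrying SNCA 5'UTR luciferase fusion; 0% = DMSO wells and 100% = positive control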
# IEC-6 tox = cytotoxicity in IEC-6 intestinal epithelial cells, primary screen, cytotoxicity control for KLF5 inhibitor project, cell-based, luminescence | IEC-6 cytotoxicity, luminescence viability | inhibition, % at 5 µM | 290,000 compounds, 0.78% hits | AID 1825, 2009; in the data active = inhibition above about 22%;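 note: 0% = plate median of test compound wells and 100% = cytotoxic reference compound wells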
# KLF5 inhibitor = KLF5 expression inhibitors, primary screen, DLD-1 cells, luminescence. DLD-1 KLF5 promoter-luciferase reporter. inhibition, % at 5 µM. 290,000 compounds, 0.23% hits. AID 1700, 2009;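 active = inhibition above a per-plate limit of that plate's mean compound inhibition plus 3 SD, cut at about 60% in these data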;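 note: 0% = DMSO wells and 100% = LY294002 at 200 µM; higher means less KLF5 promoter-driven luciferase light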
# BaF3 tox = parental Ba/F3 cell viability inhibition, counter-screen for JAK2V617F inhibitor project, murine pro-B, CellTiter-Glo luminescence | CellTiter-Glo ATP luminescence | inhibition, % at 5.6 µM | 220,000 compounds, 1.1% hits | AID 1486, 2009;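 active = inhibition above a per-campaign cutoff, the mean inhibition of all tested compounds plus 3 SD, cut at about 27% in these data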;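 note: 0% = DMSO wells and 100% = JAK Inhibitor I control wells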
# APP 5UTR inh = inhibitors of APP translation via 5'UTR reporter, primary screen, APP 5'UTR luciferase, SH-SY5Y cells; SH-SY5Y APP 5'UTR-luciferase reporter, luminescence; inhibition, % at 2 µM; 190,000 compounds, 0.82% hits; AID 1285, 2008;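 active = inhibition above a set limit, derived from the sample mean plus 3 SD, cut at about 45% in these data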
# BaF3 parental 2 = parental Ba/F3 cell viability inhibition, counter-screen for JAK2V617F inhibitor project, murine pro-B, CellTiter-Glo luminescence | shares compounds with Ba/F3 V617F tox | cells kept alive by added IL-3 | inhibition, % at 5.6 µM | 580 compounds, 31% hits | AID 1520, 2009;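 active = cell growth inhibition above the hit limit set in the earlier mutant JAK2 cell screen, cut at about 27% in these data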;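 note: plate controls were DMSO-treated cells for no effect and JAK Inhibitor I control wells for full effect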
# JAK2V617F confrm = viability loss in Ba/F3 EpoR-JAK2V617F cells, confirmation, JAK2V617F inhibitor project, cell-based, luminescence, triplicate; CellTiter-Glo luminescence; shares compounds with Ba/F3 V617F tox; 580 compounds, 66% hits; inhibition, % at 5.6 µM;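 active = mean inhibition above the hit cutoff derived in the earlier primary screen, cut at about 25% in these data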;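 note: 0% = DMSO-treated cells and 100% = JAK inhibitor I control wells; higher means lower luminescence from reduced cell ATP and viability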
# Active calls of the source: *; . = no result shown. The list is not random: actives were taken first. Their share in the collection is about 2.2%.
SMILES,Ba/F3 V617F tox,aSyn UTR inh,IEC-6 tox,KLF5 inhibitor,BaF3 tox,APP 5UTR inh,BaF3 parental 2,JAK2V617F confrm
CC(=O)c1ccc(N2CCN(C(=O)c3ccc4ccccc4n3)CC2)cc1,76*,33,-3,0,11,5,-2,-5
Cc1ccc(C(=O)N/C(=C\c2cn(S(=O)(=O)N(C)C)c3ccccc23)C(=O)NCCN2CCOCC2)cc1,.,-7,5,-8,.,.,.,.
COc1cc(/C=C/c2ccc(O)cc2)cc(OC)c1,11,-156,8,-81,-5,.,.,.
Cn1c(=NC(=O)c2ccccc2[N+](=O)[O-])sc2cccc(F)c21,0,-110,0,-70,0,.,.,.
CCOC(=O)C1(Cc2ccccc2C(F)(F)F)CCN(C2CCN(C(C)C)CC2)CC1,73*,.,17,-5,16,9,14,42*
O=C(CCl)Nc1ccc(N=Nc2ccccc2)cc1,28*,-63,-5,-107,2,-31,19,94*
CN(C)CCCN(C(=O)CCOc1ccccc1)c1nc2c(F)cccc2s1,25*,13,-1,-2,3,34,4,30*
C/C(O)=C(/C=Nc1ccccc1)C(=O)Nc1ccccc1,2,-36,13,5,4,11,.,.
Cc1sc2ncnc(NCc3cccs3)c2c1C,34*,19,12,-10,21,-11,43*,64*
COc1ccccc1N1CCN(c2ccc3ccccc3n2)CC1,.,-53,6,-51,.,.,.,.
CCCCn1c(=N)n(CC(O)COc2ccc(C)cc2)c2ccccc21 (configuration not stated),65*,1,7,-2,16,11,5,48*
Clc1ccc(OCCOCCN2CCc3ccccc3C2)c(Cl)c1,-2,-31,7,-34,3,-7,.,.
CC(NC(=O)C1CC1)c1ccc(-c2ccccc2)cc1 (configuration not stated),.,-22,1,-17,.,.,.,.
O=C(CSc1ccc2ccccc2c1)NCCc1ccc(O)c(O)c1,52*,32,2,-13,8,26,51*,93*
O=C(NNC(=O)C12CC3CC(CC(C3)C1)C2)c1csc(N2CCOCC2)n1,.,4,.,.,.,.,.,.
COc1cc(SC)ccc1C(=O)NNC(=O)c1cc(C)oc1C,.,-32,.,.,.,.,.,.
O=C(COc1ccc(S(=O)(=O)N2CCCC2)cc1)NCc1cccnc1,.,-6,-7,-12,.,.,.,.
CCN(CC(=O)NC1CCS(=O)(=O)C1)S(=O)(=O)c1ccc(Cl)cc1C(F)(F)F (configuration not stated),.,-1,.,.,.,.,.,.
CCOc1cccc(C(=O)Nc2ccccc2C(=O)N2CCOCC2)c1,.,-1,-2,-6,.,.,.,.
COc1ccc(C2c3ccc4ccccc4c3Oc3ncn(CCCO)c(=N)c32)cc1OC (configuration not stated),81*,-11,6,-1,1,.,0,8
O=C(NCC1CCCO1)c1cccc(N2C(=O)C3C4C=CC(C4)C3C2=O)c1 (configuration not stated),96*,-12,-6,-12,1,-4,-6,-5
Cc1ccc2cc(CCNC(=O)CC(C)C)c(=O)[nH]c2c1,69*,7,7,-33,8,-16,-3,-2
CCOc1ccc(C(=O)C(CN2CCOCC2)c2ccccc2)cc1 (configuration not stated),59*,-23,3,-11,8,67*,19,98*
CC(=O)Nc1cccc(NC(=O)c2ccco2)c1,-1,-16,-2,11,6,-8,.,.
CSc1ncccc1C(=O)OCC(=O)N(CC(C)C)c1c(N)n(Cc2ccccc2)c(=O)[nH]c1=O,.,9,2,5,.,.,.,.
SMILES,Ba/F3 V617F tox,aSyn UTR inh,IEC-6 tox,KLF5 inhibitor,BaF3 tox,APP 5UTR inh,BaF3 parental 2,JAK2V617F confrm
Cc1ccc(NC(=S)N(CCCN2CCC(C)CC2)Cc2ccco2)cc1C,25*,-4,-4,-27,14,5,29*,46*
CCOC(=O)C1(Cc2ccccc2C(F)(F)F)CCN(CC(O)CO)CC1 (configuration not stated),0,15,-6,-15,7,-7,.,.
CC(=O)c1sc2c(c1N)c(=O)[nH]c(=O)n2-c1ccccc1,.,15,5,-15,.,.,.,.
O=C(CSCc1ccc([N+](=O)[O-])cc1)N/N=C/c1cccnc1,-3,6,4,-15,2,-17,.,.
COC(=O)c1ccc(NC(=O)C(C)Oc2ccccc2)cc1 (configuration not stated),26*,10,-3,-15,4,-16,-7,-17
Oc1ccccc1/C=N/Nc1nc2ccccc2o1,44*,31,10,23,6,.,65*,74*
Cc1cccnc1N1C(=O)c2ccc(C(=O)O)cc2C1=O,.,-17,-8,-16,.,.,.,.
Cc1ccc(C)c(NC(=O)CSc2nnc(-c3cc(C)[nH]n3)n2N)c1,.,12,-11,-18,.,.,.,.
CC12CN(C(=O)c3cccc([N+](=O)[O-])c3)C3(C#N)CC1CCC23C (configuration not stated),.,-1,0,-28,.,.,.,.
O=C(CN(CC1CCCO1)C(=O)CNS(=O)(=O)c1ccc(Cl)cc1)NC1CCCC1 (configuration not stated),.,5,2,-7,.,.,.,.
COc1ccc(Nc2ccc3c(c2)=NC2(CCCCC2)[N+]=3[O-])cc1,44*,-87,9,-28,2,49*,19,100*
CCc1nc(N=C(N)N)nc2ccccc12,28*,-12,3,-46,17,-13,13,53*
Cc1cccc(CN(C(=S)Nc2c(C)cccc2C)c2cccnc2)c1,102*,-32,5,2,-1,-19,-5,13
COCCn1c(=S)[nH]c2cc(C(=O)N3CCN(c4ccc(F)cc4)CC3)ccc2c1=O,51*,-1,-3,-5,1,-2,3,5
O=C(COc1coc(CN2CCc3ccccc32)cc1=O)Nc1cccc(F)c1,.,-1,.,.,.,.,.,.
COc1cc(/C=C2\SC(=S)N(CC(=O)NC(C)(C)C)C2=O)cc(OC)c1OC,102*,-17,5,-12,5,4,-7,9
O=[N+]([O-])c1cc2c(cc1/C=N\NS(=O)(=O)c1ccccc1)OCO2,-3,17,-6,-21,-2,-2,.,.
CCCNC(=O)NS(=O)(=O)c1ccc(Cl)cc1,-3,-22,0,-13,5,-14,.,.
